The panel holds about 83,000 compounds, 20% with a hit somewhere; the sample as a whole holds those more often.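 The endpoint reported here, percent growth, reads 100 for growth as untreated, 0 for no net growth and -100 for all cells dead.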 Active and inactive are the calls of the source. Rule for the calls: active = growth percent below 10; inactive = the rest.

This assay deals with MDA-MB-231 breast. The assay can be described thus: NCI-60 one-dose screen, 48 h (100 = growth as untreated, 0 = no growth, -100 = all killed). As to conditions: 10 µM unless noted.
On to `CC(=O)O[C@H]1CC[C@]2(C)[C@H]3CC=C4[C@@H]5CC(C)(C)CC[C@]5(C(=O)OCC(COC(=O)C(Cl)Cl)(COC(=O)C(Cl)Cl)NC(=O)C(Cl)Cl)CC[C@@]4(C)[C@]3(C)CC[C@H]2C1(C)C`, for which the growth is 82.9% (inactive). To `Clc1ccc(Cl)c(N=Cc2ccc3c(c2)OCO3)c1` belongs 124% (inactive); to `CCN(CC)c1ccc2c(cc1=O)[C@@H](NC(C)=O)CCc1cc(OC)c(OC)c(OC)c1-2`, 15.1% (inactive). As to `COc1ccc(CNc2c3ccccc3nc3ccc(OC)cc23)cc1`, the growth was 23.6% (inactive). The figure for `NC(=O)c1ccc[n+](Cc2ccccc2)c1` is 105% (inactive); for `N/N=C(\C(=N\N)c1ccccc1)c1ccccc1` it is 111% (inactive); for `CC1=C(O)C(=O)CC1` it is 108% (inactive).

`CCN(CC)CCCC(C)Nc1ccnc2ccc(Oc3ccccc3)cc12` (centres undefined): the growth is 42.5% (inactive). The figure for `COc1cc2ncnc(Nc3ccc(S(=O)(=O)Nc4nccs4)cc3)c2cc1OCCCN1CCOCC1` is 99.2% (inactive); for `CC(=O)Cc1ccccn1` it is 105% (inactive); for `CC1OC(n2c3ccccc3c3c4c(c5c6ccccc6[nH]c5c32)C(=O)N(CCN[C@H]2CCC[C@@H]2N)C4=O)CC(O)C1O` (some centres undefined) it is 37.5% (inactive). For `O=C(C(=O)N1CCCC1)c1cn(CCCn2cc(C(=O)C(=O)N3CCCC3)c3cc(Br)ccc32)c2ccc(Br)cc12`, the growth was 82.1% (inactive). For `CCCCCCCOc1cccc(/C=C2\N=C3SCCCN3C2=O)c1`, the growth is 87.7% (inactive). With `COc1ccc(NC(=O)c2sc3c(=O)[nH]c(C(F)(F)F)nc3c2C)cc1`, the growth is 112% (inactive).

Source of the values: PubChem BioAssay (NCI).
